The text below walks through data of PubChem BioAssay (NCI).

Common to all, as to assay: NCI-60 one-dose screen, 48 h (100 = growth as untreated, 0 = no growth, -100 = all killed)
Conditions in all cases: 10 µM unless noted

The test system of assay [1] is DU-145 prostate.
Assay [2] deals with K-562 leukemia.
The subject of assay [3] is MALME-3M melanoma.
The test system of assay [4] is MDA-MB-231 breast.
Assay [5] concerns RXF 393 renal.
For assay [6], the system named is SF-268 CNS.
Assay [7] deals with SF-295 CNS.
The test system of assay [8] is SF-539 CNS.
The subject of assay [9] is UACC-257 melanoma.
Assay [10] concerns M14 melanoma.
For assay [11], the system named is HCT-15 colon.
Assay [12] has as its system HT29 colon.
For assay [13], the system named is SNB-75 CNS.
Assay [14] has as its system SNB-19 CNS.
Assay [15] relates to U251 CNS.
In assay [16] the test system is PC-3 prostate.
Assay [17] has as its system SK-MEL-5 melanoma.
Assay [18] concerns UACC-62 melanoma.
The test system of assay [19] is LOX IMVI melanoma.
Assay [20] concerns SK-MEL-28 melanoma.

The panel holds about 83,000 compounds, 20% with a hit somewhere; the sample as a whole holds those more often.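 Plates (96-well) were seeded with cells, treated with compound at one concentration, and incubated for 48 hours before percent growth was determined.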 Values without a mark were called inactive. The source made the active and inactive calls. The calls were made as follows: active = growth percent below 10; inactive = the rest.

As to `CC(C)C1=NOC(=O)C1=Cc1cn(-c2ccccc2)nc1-c1ccccc1`, the growth in assay [1] was 80.8%; in [2], 42.2%; in assay [3], 90.5%; in assay [4], 97.4%; in assay [5], 70.3%; in assay [6], 93.9%. In addition, the growth in assay [7] was 98.1%; in [8] it was 91.3%; in assay [9], 94.1%; in assay [10] it was 76.2%; in assay [11] it was 77.4%; in assay [12], 49.2%. In addition, the growth in assay [13] is 72.5%; in assay [14], 74.8%; in assay [15], 53%; in assay [16], 67.9%; in assay [17] it was 91.6%; in assay [18], 76.1%. In addition, the growth was 18% in assay [19] and 95.1% in assay [20].
Regarding `COc1cc2c(cc1OC(C)=O)C(=O)CCCC2`, the growth is 128% in assay [1]; 186% in assay [2]; 93.3% in assay [3]; 112% in assay [4]; 94.2% in [5]; 107% in assay [6]. In addition, the growth in [7] was 107%; in assay [8], 90.9%; in [9], 86.7%; in assay [10], 87.9%; in assay [11] it was 83%; in assay [12], 96.5%. Besides, the growth in assay [13] was 54.2%; in assay [14], 109%; in assay [15], 94.4%; in assay [16], 87.5%; in assay [17], 90.1%; in [18] it was 105%. In addition, the figures for the growth in assay [19] and in assay [20] were 95.6% and 95.2%, respectively.
In the case of `COc1ccc2c(c1)C(C)Cc1c(Cl)ncnc1N2C` (stereo not given), the growth in assay [1] is 35.3%; in [2] it was 9.21% (active); in assay [3], 41.4%; in assay [4], -45.3% (active); in assay [5] it was -8.62% (active); in assay [6] it was 10.5%. The growth in assay [7] is 15.2%; in [8], 28%; in assay [9], 13.6%; in [10], 12.1%; in assay [11] it was 4.94% (active); in [12] it was -3.53% (active). Further, the growth in assay [13] was 2.7% (active); in assay [14] it was 27.7%; in assay [15], 15.5%; in assay [16], 11.4%; in [17], -83.6% (active); in assay [18], 0.755% (active). Further, the growth was -69.2% (active) in assay [19] and 14.8% in assay [20].
Take `CCOc1ccc(S(=O)(=O)Nc2ccc3c(c2)N(S(=O)(=O)CC)CCC3)cc1`: the growth in assay [1] was 89.6%; in assay [2], 71.6%; in [3], 100%; in [4], 88.7%; in [5] it was 86.2%; in assay [6] it was 74.1%. Further, the growth in [7] was 59.2%; in assay [8], 61.6%; in [9] it was 85.4%; in [10], 107%; in assay [11] it was 89.9%; in assay [12], 72.7%. For the same compound, the growth in assay [13] was 64.8%; in assay [14], 80.4%; in assay [15], 61.8%; in [16], 73.1%; in assay [17], 74.9%; in [18] it was 64.8%. Besides, the growth is 83.4% in assay [19] and 103% in assay [20].
Regarding `CS(=O)(=O)c1cccnn1`, the growth in assay [1] is 97.6%; in [2] it was 84.3%; in assay [3], 88.8%; in assay [4], 102%; in assay [5] it was 102%; in assay [6], 98.8%. The growth in [7] is 112%; in assay [8], 82%; in assay [9], 108%; in [10], 103%; in assay [11], 108%; in assay [12], 89.7%. The growth is 48.9% in [13]; 102% in assay [14]; 92.9% in assay [15]; 95.6% in assay [16]; 92.9% in [17]; 90.7% in [18]. The growth in assay [19] was 85.2%; in assay [20], 117%.
Consider `CCc1cccc(Cl)c1`, for which the growth in [1] is 111%; in assay [2], 114%; in assay [3], 120%; in assay [4], 112%; in assay [5], 114%; in [6], 106%. In addition, the growth was 110% in [7]; 104% in assay [8]; 94% in assay [9]; 101% in [10]; 105% in assay [11]; 92.8% in [12]. Besides, the growth in assay [13] was 91%; in assay [14], 104%; in [15], 105%; in assay [16] it was 88.2%; in assay [17], 103%; in assay [18], 101%. Further, the growth in assay [19] was 103%; in assay [20], 106%.
Consider `COc1cc2c(cc1OCCCCCOc1ccc(-n3c(C)nc4ccccc4c3=O)cc1)N=C[C@@H]1CCCN1C2=O`, for which the growth in assay [1] is -25.2% (active); in [2], -17.5% (active); in assay [3], -78.9% (active); in [4] it was 2.33% (active); in assay [5], -73.9% (active); in assay [6] it was -5.47% (active). The growth in [7] was -8.19% (active); in assay [8], -63% (active); in assay [9], 20%; in assay [10], -64.3% (active); in assay [11], 9.39% (active); in assay [12], -1.24% (active). Also, the growth is -80.9% (active) in [13]; 1.38% (active) in assay [14]; 3.85% (active) in assay [15]; 4.39% (active) in assay [16]; -79.6% (active) in assay [17]; -74% (active) in [18]. Besides, the growth in assay [19] was -32.2% (active); in assay [20], -66.8% (active).
As to `O=C(Nc1ccc(CN2CCOCC2)c(C(F)(F)F)c1)c1nc2ccc3[nH]ncc3c2c2c1CCCC2`, the growth in assay [1] was 104%; in [2], 82.8%; in assay [3] it was 106%; in assay [4], 95.9%; in assay [5], 99.7%; in assay [6], 103%. The growth is 97.7% in assay [7]; 99.1% in assay [8]; 88.9% in assay [9]; 91.6% in assay [10]; 82.4% in [11]; 74.8% in [12]. Besides, the growth in assay [13] was 128%; in assay [14] it was 98.4%; in [15] it was 92%; in assay [16], 66.2%; in assay [17], 102%; in [18], 79.2%. Besides, the growth in [19] was 90.5%; in [20], 103%.
